Screening results (PubChem)
Most compounds without a hit are left out; they make up all but 1.2% or so of the library.
Plk1 PBD FP: Plk1 polo box domain binding inhibitors, primary screen, biochemical, fluorescence polarization; Plk1 PBD phosphopeptide binding; 97,000 compounds, 0.13% hits; Serine/threonine-protein kinase PLK1 (Homo sapiens), P53350; AID 693, 2007; inhibition, %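 (tested at about 20 µM)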; in the data active = inhibition above about 34%, passing the limit was not always enough
PLK1 kinase inh: human PLK1 kinase inhibitors, primary screen, biochemical, TR-FRET | inhibition, % at 10 µM | AID 619, 2007 | recombinant PLK1 kinase, TR-FRET peptide phosphorylation | 97,000 compounds, 0.53% hits;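 active = inhibition of 50% or more in the single-concentration screen; inactive = inhibition below 50%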;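 also: 0% = DMSO max control and 100% = H-89 dihydrochloride min control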
LYP inh 2: PTPN22 phosphatase inhibitors, primary screen, biochemical, DiFMUP fluorescence, 2 µM. Tyrosine-protein phosphatase non-receptor type 22 (Homo sapiens), Q9Y2R2. recombinant LYP catalytic domain. inhibition, % at 2 µM. 96,000 compounds, 0.21% hits;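 active = inhibition at 2 µM at or above a set limit, the screen mean plus 3 SD, cut at about 24% in these data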;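 also: 0% = DMSO with enzyme and 100% = enzyme fully blocked by orthovanadate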
LYP act: LYP phosphatase activators, primary screen, biochemical, DiFMUP fluorescence, 2 µM. Tyrosine-protein phosphatase non-receptor type 22 (Homo sapiens), Q9Y2R2. recombinant LYP; 0 = plate median, 100 = signal doubled. activation, % at 2 µM. 96,000 compounds, 0.11% hits;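 active = activation at 2 µM above a set limit, the mean plus 5 SD, cut at about 37% in these data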
EphB4 ephrin blk: EphB4-ephrin-B2 interaction antagonists, primary screen, biochemical, TNYL-RAW peptide probe, fluorescence polarization | 97,000 compounds, 0.15% hits | EphB4 LBD / TNYL-RAW-Alexa532 peptide | inhibition, % at 7 µM;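 active = inhibition above the screen-wide mean inhibition plus 3 SD, cut at about 15% in these data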;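 also: 0% = DMSO wells and 100% = excess unlabeled TNYL-RAW peptide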
PBD redox DR: redox cycling hydrogen peroxide generation, dose response, artefact control for Plk1 PBD inhibitor project, biochemical; shares compounds with Plk1 PBD FP; redox cycling H2O2 generation, DTT, counter-screen; EC50, µM; 120 tested, under 10 active
PTPN22 act conf: retest of PTPN22 activators, confirmation, biochemical, DiFMUP fluorescence, single concentration; shares compounds with LYP act; Recombinant LYP, activation; zero set by plate's median compound well; activation, % at 2 µM; 100 tested, under 10 active
Starred values were filed as active, the others as inactive; · = no result given. Unless noted, no rule for the calls is given here.

SMILES | Plk1 PBD FP | PLK1 kinase inh | LYP inh 2 | LYP act | EphB4 ephrin blk | PBD redox DR | others
Cn1c(SCc2c(Cl)cccc2Cl)nc(C(F)(F)F)cc1=O | -15 | -9 | 3 | 1 | 3 | ·
COc1cc(S(=O)(=O)N2CCCCCC2)ccc1-n1cnnn1 | 38* | -2 | -2 | 5 | 2 | >50
CC1=CCC(C(=O)O)(C(=O)N/N=C/c2cccs2)C(c2ccc([N+](=O)[O-])cc2)C1 (stereo unspecified) | 8 | -10 | 2 | -5 | 6 | ·
Cc1c(C)c2c(C)[nH]nc2oc1=O | -10 | -9 | -1 | -1 | 3 | ·
O=C(CCn1c(=O)[nH]c2ccsc2c1=O)N1CCN(Cc2ccc3c(c2)OCO3)CC1 | 6 | -12 | -40 | 45* | -6 | · | PTPN22 act conf=-2
CC(C)CSc1nc(N2CCOCC2)c2c(c1C#N)CC(C)(C)SC2 | -8 | -1 | 0 | -1 | 0 | ·
COC(=O)c1ccc(C)c(NC(=O)CN2C(=O)c3ccccc3S2(=O)=O)c1 | -7 | -13 | -6 | 7 | 1 | ·
Cc1cccc(-n2c(CCn3nc(C)c([N+](=O)[O-])c3C)n[nH]c2=S)c1 | 46* | -7 | 16 | -13 | -4 | >50
CC1CCN(S(=O)(=O)c2ccc(NC(=O)Cc3cccs3)cc2)CC1 | 4 | 0 | -11 | 12 | -8 | ·
OCCSc1nncn1/N=C/c1c[nH]c2ccccc12 | -29 | 4 | -2 | 1 | 4 | ·
COc1ccc(CN2C(=O)CS(=O)CC2=O)cc1OC | 16 | -10 | 5 | 2 | -3 | ·
Cc1ccc(C(=O)c2c[nH]c(C(=O)NCCCN3CCOCC3)c2)cc1 | 58* | -3 | 8 | -5 | 5 | >50
COc1ccc(C(=O)NCCNC(=O)c2cc(OCC(F)(F)F)ccc2OCC(F)(F)F)cc1 | -4 | 1 | 4 | 0 | 2 | ·
COc1ccccc1N1CCN(C(=O)CCn2c(=O)[nH]c3ccsc3c2=O)CC1 | -22 | -2 | -1 | -1 | 0 | ·
NC(=O)C1CCN(C2CC(=O)N(c3ccc(F)c(Cl)c3)C2=O)CC1 (stereo unspecified) | 0 | -6 | 7 | -3 | 5 | ·
CC1Cc2ccccc2N1C(=O)c1ccc2c(c1)nnn2C (stereo unspecified) | 50* | -6 | -9 | 9 | 5 | >50
CCc1cc2cc3c(cc2nc1SCC(=O)Nc1cc(C)on1)OCO3 | 1 | -11 | -13 | 10 | -5 | ·
Cc1oc2c(c1C(=O)c1ccccc1)C(=O)C(=O)c1ccccc1-2 | 124* | 0 | -1 | 2 | 5 | >50
COc1ccc(CC2NCCC3(O)CCCCC23)cc1 (stereo unspecified) | 39* | -16 | 0 | -1 | -3 | >50
COc1ccc(Cn2c(C)c(C)c(C#N)c2NC(=O)Nc2ccc(Cl)cc2)cc1 | 12 | -5 | -22 | 19 | -8 | ·
COc1ccc(C(C)C)cc1S(=O)(=O)Nc1ccc(Cl)cn1 | 47* | -14 | -39 | 35 | 0 | >50
NS(=O)(=O)c1ccc(CCNc2ncnc3c2c(-c2ccccc2)cn3-c2ccc(F)cc2)cc1 | 13 | -18 | -9 | 14 | 3 | ·
Fc1ccc(Cn2nnnc2CN2CCN(C3CCCC3)CC2)cc1 | 45* | -5 | -10 | 7 | 5 | >50
Cn1nc(-c2ccc(Cl)cc2)nc2c(=O)n(C)c(=O)nc1-2 | 65* | 2 | 45* | -44 | 0 | >50
CC(C)C(NC(=O)C1CCCCC1)C(=O)NC1CCN(Cc2ccccc2)CC1 (stereo unspecified) | 8 | -6 | -2 | 3 | -1 | ·
SMILES | Plk1 PBD FP | PLK1 kinase inh | LYP inh 2 | LYP act | EphB4 ephrin blk | PBD redox DR | others
Cc1cc(C)n(-c2nnc3n2N=C(c2ccccc2)CS3)n1 | 46* | -4 | -5 | 2 | -4 | >50
COc1ccc2cc(C(c3nnnn3Cc3ccc(F)cc3)N3CCCCCC3)c(=O)[nH]c2c1 (stereo unspecified) | 36 | 3 | 5 | -8 | -8 | ·
O=C(CN1C(=O)c2ccccc2C1=O)N1CCN(c2nnc(-c3ccccc3)c3ccccc23)CC1 | 47* | -13 | 8 | -9 | -5 | >50
CSc1ccccc1NC(=O)COc1ccc(S(=O)(=O)N2CCCC2)cc1 | -8 | -12 | -12 | 8 | 6 | ·
COc1cc2nc(SCC(N)=O)n(CCC3=CCCCC3)c(=O)c2cc1OC | -10 | -12 | -42 | 41* | -7 | · | PTPN22 act conf=-3
O=C(CC1C(=O)NCCN1C(=O)Nc1ccccc1)Nc1ccc2c(c1)OCO2 (stereo unspecified) | 8 | -6 | -5 | 2 | 3 | ·
CCC(=O)Nc1ccc(-c2nnc(SCC(=O)Nc3nccs3)n2C)cc1 | 47* | 19 | -14 | 12 | -1 | >50
CCOC(=O)c1cn(-c2nc(-c3ccc(Cl)cc3)cs2)c2c(F)c(N3CC(C)OC(C)C3)c(F)cc2c1=O (stereo unspecified) | 24 | -7 | 10 | -5 | -1 | ·
CN(C)c1ccc(/C=C/C=C2/SC(=S)N(c3ccccc3)C2=O)cc1 | -16 | -8 | -38 | 40* | -11 | · | PTPN22 act conf=0
O=C(CC1C(=O)NCCN1C(=S)Nc1ccccc1)Nc1ccc2c(c1)OCCO2 (stereo unspecified) | 43* | -1 | 6 | -2 | 4 | >50
O=C1CCC(C(=O)O)(c2ccccc2)C1 (stereo unspecified) | 46* | -9 | -8 | 8 | -3 | >50
Cc1ccccc1Oc1ncnc2oc(-c3ccccc3)cc12 | 68* | -7 | 0 | 3 | -9 | >50
Cc1c(-c2nc(N)nc(Nc3ccccc3)n2)oc2ccccc12 | 1 | -12 | -37 | 37* | -10 | · | PTPN22 act conf=-1
CCOc1ccc(NC(=O)C2CCN(C(=O)NCc3ccccc3)CC2)cc1 | 12 | -10 | -4 | 2 | 6 | ·
O=C(CNS(=O)(=O)c1ccc(Br)s1)N1CCCC1 | 44* | -3 | -1 | -2 | 6 | >50
Cn1ccnc1SCC(=O)NC12CC3CC(CC(C3)C1)C2 | 36 | -8 | 5 | -8 | 0 | ·
CCn1c(-c2ccccc2)ccc(C#N)c1=O | 4 | -3 | -6 | 9 | 2 | ·
O=C(NCC(c1ccc(F)cc1)N1CCOCC1)c1ccc(Br)o1 (stereo unspecified) | -2 | -10 | -14 | 11 | 0 | ·
CCn1c(SCC(=O)Nc2nccs2)nnc1-c1ccc(C)cc1 | -10 | 16 | 4 | -6 | -10 | ·
CC(C)Sc1nc(N2CCOCC2)c2c(c1C#N)CC(C)(C)N(C)C2 | 48* | 8 | 1 | 2 | -6 | >50
COc1ccc(Cn2c(=O)sc3ccccc32)cc1 | 54* | -6 | 6 | -8 | -5 | >50
